Experimental data reported in PubChem BioAssay (NCI).
The panel holds about 79,000 compounds, 15% with a hit somewhere; the sample as a whole holds those more often. Active and inactive are the calls of the source. Rule as the data show it: active = growth inhibition above about 70%; inactive = the rest.

Assay: NCI Yeast Anticancer Drug Screen. Data for the wt1 strain (AID 149);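 also: 0% = growth of vehicle-treated wt1 cultures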
Details: S. cerevisiae wt1 strain (SPY 50644) growth inhibition, active compounds read high
Experimental: Growth inhibition of yeast strains with defined genetic alterations is measured as a screen for potential anti-cancer activity. Selected strains with alterations in DNA damage repair or cell cycle control were exposed to compounds and growth inhibition was measured relative to vehicle treated controls. The strain used in this assay is wt1

Measured: growth inhibition

N#C/C(=C1C=C/C(=N/O)c2ccccc2/1)c1ccccc1
inactive: at 1.2 µM -3% | at 3.7 µM -4% | at 11.0 µM -6% | at 33.0 µM 53% | at 100.0 µM 56%

Cc1ccc(S(=O)(=O)N/N=C/C2(c3ccccc3)c3ccccc3-c3ccccc32)cc1
active: at 33.0 µM 87% | at 100.0 µM 83%
inactive: at 1.2 µM 25% | at 3.7 µM 13% | at 11.0 µM 34%

N#C/C(=C/N1C(=O)/C(=C/c2ccc([N+](=O)[O-])cc2)SC1=S)c1nc2ccccc2s1
inactive: at 1.2 µM 4% | at 3.7 µM 5% | at 11.0 µM 7% | at 33.0 µM 18% | at 100.0 µM 59%

COc1cc(N(C)C)ccc1/C=C\c1ccnc2ccccc12
inactive: at 1.2 µM -5% | at 3.7 µM -7% | at 11.0 µM -7% | at 33.0 µM -9% | at 100.0 µM -7%

Cc1ccc(CNc2ccc(Br)cc2)cc1
active: at 100.0 µM 82%
inactive: at 1.2 µM -29% | at 3.7 µM -28% | at 11.0 µM -27% | at 33.0 µM 24%

Nc1nc(N)c2cc(Sc3ccc4ccccc4c3)ccc2n1
active: at 33.0 µM 86% | at 100.0 µM 89%
inactive: at 1.2 µM 1% | at 3.7 µM 10% | at 11.0 µM 44%

CCOC(=O)C(NC(=O)CC)(N1CCN(c2cc3c(cc2F)c(=O)c(C(=O)O)cn3C2CC2)CC1)C(F)(F)F (stereo not given)
inactive: at 1.2 µM -2% | at 3.7 µM 1% | at 11.0 µM 0% | at 33.0 µM 14% | at 100.0 µM 66%

ClCCn1c(CCl)nc2ccc(Cl)cc21
inactive: at 1.2 µM -52% | at 3.7 µM -61% | at 11.0 µM -53% | at 33.0 µM 52%
active: at 100.0 µM 97%
